High-throughput results deposited in PubChem by National Center for Advancing Translational Sciences (NCATS).
Cruzain inh Det: qHTS Assay for Promiscuous and Specific Inhibitors of Cruzain (with detergent) | Cruzipain (Trypanosoma cruzi), P25779 | purified cruzain, Z-FR-AMC fluorescence, 0.01% Triton | Potency, µM, inactives show max response, negative = inhibition, actives largely listed as inhibitors | 0.43% of 200,000 active | AID 1478, 2009;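 further: plate controls were neutral wells for no effect and buffer without enzyme for full effect; nearly all actives have a fitted effect of over 40% in size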
Target sequence (P25779 123-467 limits assumed): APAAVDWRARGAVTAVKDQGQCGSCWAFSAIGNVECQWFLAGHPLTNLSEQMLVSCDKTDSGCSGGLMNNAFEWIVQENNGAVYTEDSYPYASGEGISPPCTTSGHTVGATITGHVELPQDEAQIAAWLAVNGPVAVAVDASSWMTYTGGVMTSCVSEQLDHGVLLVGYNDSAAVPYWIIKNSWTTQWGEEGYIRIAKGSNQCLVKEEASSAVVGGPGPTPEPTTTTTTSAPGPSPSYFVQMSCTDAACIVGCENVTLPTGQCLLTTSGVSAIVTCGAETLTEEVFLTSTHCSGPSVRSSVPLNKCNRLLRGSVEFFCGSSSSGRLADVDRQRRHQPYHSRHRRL
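In this qHTS format, compounds are incubated with 1.5 nM cruzain for 15 min at room temperature before 2 uM Z-FR-AMC is added. Release of AMC is followed at 360/450 nm, and progress is taken as the 60 s fluorescence difference.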
Cruzain inh noDet: qHTS Assay for Promiscuous and Specific Inhibitors of Cruzain (without detergent) | Cruzipain (Trypanosoma cruzi), P25779 | 2.3% of 200,000 active | Potency, µM, inactives show max response, negative = inhibition, usual class: inhibitors | purified cruzain, Z-FR-AMC fluorescence, no detergent;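 further: plate controls were enzyme without inhibitor for no effect and buffer without enzyme for full effect; nearly all actives have a fitted effect of over 40% in size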
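Detergent-free condition (0.00005% Triton X-100) in acetate buffer pH 5.5 with DTT. 1.5 nM enzyme and compound were pre-mixed 15 min, then 2 uM Z-FR-AMC substrate added; reaction progress from fluorescence change between first and third reads (60 s).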
Numbers without * were called inactive; ? = inconclusive. Sampled rows, rich in hits. Any-hit rate of the full collection: about 2.6%. The call rests on the fitted dose curve; in most records, active means well fitted curve in the direction sought with a large enough effect; inconclusive means small, poorly fitted or top-dose-only effect, or another doubt; inactive means no such curve, though single readings can be large; an effect the other way counts as inactive or inconclusive. Potency means the concentration at half of the fitted maximal effect.

SMILES	Cruzain inh Det	Cruzain inh noDet
O=C(Nc1cccc(Cl)c1N1CCCC1)c1cccc(-c2cc3ccccc3oc2=O)c1	-0.3%	10µM*
COc1cc2c(cc1NC(=O)CSc1ccc(C)cc1)oc1ccccc12	2.8%	-29.1%
COc1ccc(NCc2nnc(SCC(=O)Nc3nc(-c4ccccc4)cs3)n2-c2ccccc2)cc1	-1.1%	25.1µM*
O=C(Nc1ccc(NC(=O)C23CC4CC(CC(C4)C2)C3)cc1)c1cc(F)c(F)cc1Cl	6.3%	25.1µM*
Cc1ccccc1OCCC(=O)NCCc1ccc(S(N)(=O)=O)cc1	0.2%	9.3%
C=C1c2ccccc2O[C@H](C(=O)OCC)C1OC (mixture of isomers)	0.8%	-7.7%
CCCCOCCCn1c(-c2ccco2)nc2nc3ccccc3nc21	28.2µM*	?
Cc1cc(C(=O)O)c2c(=O)n(C)c(=O)n(C)c2n1	-0.5%	6.2%
Cc1nc2cnc(N(C)C)nc2n(C2CC2)c1=O	-0.7%	-3.4%
CC(C)CCNC(=O)Cn1nc(N2CCN(c3ccccc3)CC2)ccc1=O	-0.9%	1.7%
Cc1cc2oc(C(=O)Nc3ccc(S(=O)(=O)Nc4ncccn4)cc3)cc(=O)c2cc1C	-0.7%	-3.2%
COc1cc(OC)c(OC)cc1/C=N/NC(=O)C[n+]1ccccc1	-4.7%	-12.6%
COc1ccc(CNC(=O)c2cc(Nc3ccccc3C)nc3ccccc23)cc1	-12.2%	25.1µM*
CCN(CC)S(=O)(=O)c1ccc(/C=C/C(=O)OCC(=O)Nc2cccc3ccccc23)cc1	-2.3%	-10.5%
COc1ccccc1N1CCN(CCCNC(=O)c2cnn(-c3cccc(Cl)c3)c2C2CCN(C(=O)OC(C)(C)C)CC2)CC1	-0.4%	10.6%
COc1ccc(-c2nc3cnc(N4CCOCC4)nc3n(-c3ccccc3)c2=O)cc1	1.1%	-0.4%
CCN(CC)C(=O)c1sc2c(c1C)c(=O)n(CCc1ccccc1)c(=O)n2Cc1ccc(F)cc1Cl	2.6%	2.0%
O=C(COC(=O)c1ccc(Cl)c(S(=O)(=O)N2CCc3ccccc3C2)c1)Nc1ncc(Cl)cc1Cl	-0.2%	20µM*
COc1ccc(O)c(C(=O)c2cc(C(=O)NCCc3ccccc3)c(=O)n(CCc3ccccc3)c2)c1	-4.7%	-1.9%
CCc1ccccc1N1CSC2=C(C#N)C(c3ccccc3F)CC(=O)N2C1 (configuration not stated)	-3.6%	25.1µM*
CCOC(=O)CSc1nnc2n(-c3ccccc3)c(=O)c3c4c(sc3n12)CC(C(C)(C)C)CC4 (configuration not stated)	-12.5%	25.2%
Cc1ccc(-c2csc(NC(=O)c3ccc(S(=O)(=O)N4CCc5ccccc54)cc3)n2)cc1	0.7%	5.01µM*
CCc1ccc(/C=C(\Cl)c2nc3cc(Cl)ccc3c(=O)[nH]2)cc1	-0.4%	10µM*
O=C(CSc1nnc(-c2ccc(F)cc2)o1)N1CCCc2ccccc21	-4.4%	-16.0%
COc1ccc(-c2cc(C(F)(F)F)nc(SCCC(=O)Nc3ccc(F)cc3F)n2)cc1	-7.4%	-10.0%
SMILES	Cruzain inh Det	Cruzain inh noDet
CCN1CC=C2C(C#N)=C(N)C(C#N)(C#N)[C@H](c3cccc(OC)c3OC)[C@H]2C1	-9.7%	-12.9%
COc1cccc([C@@H]2Oc3ccc(OC)cc3C(=O)[C@H]2OC(=O)NCCc2ccc(OC)c(OC)c2)c1	-0.2%	12.7%
O=S(=O)(c1ccccc1)N1CCC2(CCN(Cc3nccs3)CC2)CC1	-1.3%	-5.3%
CCOC(=O)c1c(C)[nH]c(C(=O)COC(=O)[C@H](C)NC(=O)c2ccccc2Cl)c1C	-27.2%	-0.8%
CCN(CC)c1nn2c(=O)c(C(=O)NCCc3cccc(C)c3)cnc2s1	-9.6%	-4.2%
COc1ccc(C2=C(C)C(=O)N(Cc3ccc(C(=O)Nc4ccc(C)c(C)c4)cc3)S2(=O)=O)cc1	-2.5%	7.94µM*
CCN(CC)C(=O)c1sc2c(c1C)c(=O)n(-c1ccc(OC)cc1OC)c(=O)n2CC(=O)Nc1ccccc1	0.8%	?
Cc1nc(NC(=O)c2ccc([N+](=O)[O-])cc2Cl)sc1C(=O)N(C)C	15.8µM*	-13.6%
O=C1C2C3C=CC(C3=C(c3ccccc3)c3ccccc3)C2C(=O)N1CCO (configuration not stated)	-8.4%	?
CC(=O)Nc1nnc(-c2ccc3c(c2)CCCC3)o1	-1.8%	-10.0%
Cc1cc(C)n(Cc2ccc(Cl)cc2Cl)c(=O)c1S(=O)(=O)c1ccccc1	-8.8%	-14.4%
COc1cc(NC(=S)NC(=O)c2ccc(C(C)(C)C)cc2)ccc1NC(=O)c1cccs1	3.3%	12.6µM*
O=C(CSc1ncnc2sc3c(c12)CCCC3)N1CCC(c2noc3ccc(F)cc23)CC1	2.6%	15.8µM*
S=c1[nH]cc(-c2ccccc2)n1-c1cccc(Cl)c1	-3.0%	-12.1%
O=C(Nc1nnc(Cc2c[nH]c3ccccc23)s1)c1ccc(Cl)cc1Cl	-8.3%	25.1µM*
